Source: PubChem BioAssay (NCATS)
Results filed as inconclusive are left out. Active and inactive are the calls of the source. Unless noted, the call rests on the fitted dose curve; in most records, active means well fitted curve in the direction sought with a large enough effect; inconclusive means small, poorly fitted or top-dose-only effect, or another doubt; inactive means no such curve, though single readings can be large; an effect the other way counts as inactive or inconclusive.

Legend:
[1] = biological target: Aldehyde dehydrogenase, mitochondrial (Homo sapiens) (UniProt P05091); experiment: qHTS for Inhibitors of the Aldehyde Dehydrogenase Family (ALDH2) Confirmatory screens (AID 2061303; active means well fitted inhibition curve with a large enough effect; title and protocol of this record describe different tests; further: nearly all actives have a fitted effect of over 45% in size)
[2] = qHTS for Inhibitors of the Aldehyde Dehydrogenase Family (ALDH1A2, ALDH1A3, ALDH2, ALDH3A1) (AID 2061307); further: nearly all actives have a fitted effect of over 50% in size; on Potency: test system not described further here; potency means the concentration at half of the fitted maximal effect
[3] = biological target: Aldehyde dehydrogenase, mitochondrial (Homo sapiens) (UniProt P05091); experiment: qHTS for Inhibitors of the Aldehyde Dehydrogenase Family (ALDH2) Primary screen (AID 2061308); further: nearly all actives have a fitted effect of over 55% in size
[4] = biological target: Retinaldehyde dehydrogenase 3 (Homo sapiens) (UniProt P47895); experiment: qHTS for Inhibitors of the Aldehyde Dehydrogenase Family (ALDH1A3) Confirmatory screens (AID 2061311); further: nearly all actives have a fitted effect of over 60% in size; further: potency means the concentration at half of the fitted maximal effect
[5] = biological target: Retinaldehyde dehydrogenase 3 (Homo sapiens) (UniProt P47895); experiment: qHTS for Inhibitors of the Aldehyde Dehydrogenase Family (ALDH1A3) Validation screen (AID 2061312); further: nearly all actives have a fitted effect of over 45% in size
[6] = biological target: Retinal dehydrogenase 2 (Homo sapiens) (UniProt O94788); experiment: qHTS for Inhibitors of the Aldehyde Dehydrogenase Family (ALDH1A2) Confirmation screens (AID 2061314); further: nearly all actives have a fitted effect of over 65% in size; further: potency means the concentration at half of the fitted maximal effect
[7] = biological target: Retinaldehyde dehydrogenase 3 (Homo sapiens) (UniProt P47895); experiment: qHTS for Inhibitors of the Aldehyde Dehydrogenase Family (ALDH1A3) Primary screen (AID 2061315)
[8] = biological target: Aldehyde dehydrogenase 1A1 (Homo sapiens) (UniProt P00352); experiment: qHTS for Inhibitors of the Aldehyde Dehydrogenase Family (ALDH1A1) Confirmatory screens (AID 2061316); further: nearly all actives have a fitted effect of over 65% in size

Measured: Potency

CCC(C)NC(=O)c1ccc(-c2cccc(C#N)c2)o1 (centres undefined)
inactive: [1]

Cc1ccc(CNC(=O)c2ccc(-c3ccc(N4CCCCC4)nc3)cc2)o1
inactive: [1]

O=C(Nc1ccccc1Cl)c1cnc2ccc(C3CCNCC3)cn12
not listed: [8]
inactive: all other assays above

CC(C)NC(=O)Cc1csc2nc(-c3ccccc3)cn12
inactive: [1]

CCN(CC)S(=O)(=O)c1ccc2c(c1)N(CC(=O)Nc1cccc(C#N)c1)C(=O)CO2
inactive: [1]

CCOc1ccc(NC(=O)c2ccc(-c3cccc(Cl)c3C)o2)cc1
inactive: [1]

Cc1ccc(C(=O)N2CCC(N3CCN(Cc4ccc(F)cc4)C(=O)C3=O)CC2)cc1
inactive: [1]

CCn1ccnc1CN(C)c1nccc(-c2ccc(C)nc2C)n1
inactive: [1]

COc1ccc(C[C@@H](NS(=O)(=O)c2ccc(C(=O)O)cc2)C(=O)O)cc1
not listed: [5]
inactive: all other assays above

Cc1ccc(S(=O)(=O)NC(N)=NCCC[C@@H](NC(=O)CNC(=O)c2ccccc2)C(=O)Nc2cc(C(F)(F)F)ccc2Cl)cc1
not listed: [5]
inactive: all other assays above

NC(=O)C1CCN(c2ncc(-c3ccc(Cl)cc3)s2)CC1
active: [2] 12.7 µM
not listed: [5] | [8]
inactive: all other assays above

NC1CCN(c2cnc3c(O)ccc(C(=O)O)c3c2)CC1
active: [4] 20.1 µM | [6] 14.2 µM
inactive: [1] | [2] | [3] | [7]

O=[S+]([O-])(NCc1nccs1)c1ccc(Nc2nc(-c3ccccc3)cs2)cc1
not listed: [5] | [8]
inactive: all other assays above

Fc1ccc(CSc2nc3ncc(Br)cc3[nH]2)cc1
not listed: [5]
inactive: all other assays above

O=C1CCCC2=C1C(c1cccnc1Cl)N=C(Nc1nc3ccccc3o1)N2 (centres undefined)
active: [6] 22.5 µM
not listed: [5] | [8]
inactive: all other assays above
